This is an account of results in PubChem BioAssay (NCATS).

Inconclusive results are not listed. Values without a mark were called inactive. Calls of active or inactive are those of the source. Calls come from the whole dose curve; as a rule, active = well fitted cell-killing curve with a large enough effect; inconclusive = small, poorly fitted or top-dose-only effect, or effect the other way; inactive = flat fitted curve, though single readings scatter.
% is set by controls: 0 for no effect and ±100 for the full control effect; potency is the fitted concentration of half-maximal effect.

The nature of the assay: Cell Viability - HUV-EC-C (AID 542). Note: nearly all actives have a fitted effect of over 35% in size. The following applies: HUV-EC-C endothelial cell viability, qHTS; series mostly up to 92.2 µM; activity change, negative = cytotoxicity: at the top concentration. An excerpt: NIH Chemical Genomics Center [NCGC]
NIH Molecular Libraries Screening Centers Network [MLSCN]
National Institutes of Environmental Health Sciences [NIEHS]
National Toxicology Program [NTP]
We have developed a 1536-well cell-based assay for quantitative high throughput screening (qHTS) against a number of cell lines to determine in vitro cytotoxicity of small molecules. This particular assay uses the HUV-EC-C cell line which is derived from normal human vascular endothelial cells.
NCGC Assay Protocol Summary:
The CellTiter-Glo luminescent cell viability assay (Promega) is a homogeneous method to measure the number of viable cells in culture. The end point readout of this assay is based on quantitation of intracellular ATP, an indicator of metabolic activity, using the luciferase reaction. Luciferase catalyzes the oxidation of beetle Luciferin to oxyluciferin and light in the presence of ATP. The luminescent signal is proportional to amount of ATP present.
Using the CellTiter-Glo luminescent cell viability assay, the amount of cellular ATP was measured in the HUV-EC-C cell line with complete culture medium following compound treatment for 40 hours. The assay was performed in opaque white Kalypsys 1536-well plates. In the screen, tamoxifen and doxorubicin were used as positive controls. Library compounds were measured for their ability to cause acute toxicity in the cell line, as reflected by a decrease in intracellular ATP levels, in a concentration-dependent manner. […] AC50 values were determined from concentration-response data modeled with the standard Hill equation.
qHTS protocol for CellTiter Glo HUV-EC-C cellular assay
[Step] [Parameter] [Value] [Description]
1. Reagent; 5 uL; 1000 HUV-EC-C cells/well
2. Time; 5 hr; 37 °C incubation
4. Controls; 23 nL; Tamoxifen 0.34 uM to 100 uM & Doxorubicin 0.02 nM to 100 uM
5. Time; 40 hr; 37 °C incubation
6. Reagent; 5 uL; CellTiter Glo reagent
7. Time; 20 min; Room Temperature
8. Detection; Luminescence; Viewlux plate reader
Keywords: cell viability, cytotoxicity, HUV-EC-C cell line, luminescence, NTPHTS, NTPHTS_NCGC, NIEHS, EPA, DSSTox, MLSMR, MLSCN, NIH Roadmap, qHTS, NCGC
Regarding `Cc1noc(NS(=O)(=O)c2ccc(N)cc2)c1C`, the “activity change, negative = cytotoxicity” value was 2.82%.
Still for that read-out and setting: as for `Cc1nnc(NS(=O)(=O)c2ccc(N)cc2)s1`, the figure is 0.309%; as for `O=C(N[C@H](CO)[C@H](O)c1ccc([N+](=O)[O-])cc1)C(Cl)Cl`, 21.7%.
As to `CCc1cc(C(N)=S)ccn1`, the “activity change, negative = cytotoxicity” value is -5.54%.
With `CC(=O)[C@H]1CC[C@H]2[C@@H]3CCC4=CC(=O)CC[C@]4(C)[C@H]3CC[C@]12C`, the Potency result is “inactive”.
Take `NNC(=O)c1ccncc1`: the “activity change, negative = cytotoxicity” value was 9.07%.
As for `Cc1cc(NS(=O)(=O)c2ccc(N)cc2)no1`, the “activity change, negative = cytotoxicity” value is 3.95%.
For the molecule `O=C(O)c1cc(=O)[nH]c(=O)[nH]1`, the “activity change, negative = cytotoxicity” value was -5.97%.
With `CC1=NN(c2ccccc2)C(=O)C1`, the “activity change, negative = cytotoxicity” value is 3.64%.
Take `COc1ccc2cc3[n+](cc2c1OC)CCc1cc2c(cc1-3)OCO2`: the “activity change, negative = cytotoxicity” value is -13.3%.
For the molecule `C[C@]12C=CC(=O)C=C1CC[C@@H]1[C@@H]2C(=O)C[C@@]2(C)[C@H]1CC[C@]2(O)C(=O)CO`, the “activity change, negative = cytotoxicity” value was 8.39%.
Turning to `NC(N)=NC(N)=NCCc1ccccc1`, the “activity change, negative = cytotoxicity” value was 2.15%.
As for `CN(C)c1ccc(C(=C2C=CC(=[N+](C)C)C=C2)c2ccc(N(C)C)cc2)cc1`, the Potency is 3.98 µM (active).
Turning to `CC[C@H](C)C(=O)O[C@H]1C[C@@H](C)C=C2C=C[C@H](C)[C@H](CC[C@@H]3C[C@@H](O)CC(=O)O3)[C@H]21`, the “activity change, negative = cytotoxicity” value is -17.3%.
Take `CC(=O)Oc1ccccc1C(=O)Nc1ncc([N+](=O)[O-])s1`: the Potency was 31.6 µM (active).
Turning to `Cc1ccnc2c1NC(=O)c1cccnc1N2C1CC1`, the “activity change, negative = cytotoxicity” value is 4.2%.
`Cc1ncc([N+](=O)[O-])n1CCO`: the “activity change, negative = cytotoxicity” value is 5.58%.
